Measurements as given in PubChem BioAssay.
Calls of active or inactive are those of the source.

What was measured:
[1] = anti-His antibody binders, primary screen, artefact control for SMM control protein annotation, biochemical, small-molecule microarray, 635 nm fluorescence (AID 1128); conditions: anti-His Alexa647 antibody binding, higher = more signal;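 also: score merges feature fluorescence with signal-to-noise for each printed compound spot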
[2] = tested on: Human papillomavirus type 1a E7 protein (residues 1-88); assay: HPV1a E7 small-molecule binders, primary screen, biochemical, small-molecule microarray, residues 1-88, 635 nm (AID 1129); conditions: small-molecule microarray binding, fluorescence 635 nm; higher = more signal
[3] = molecular target: Focal adhesion kinase 1 (Homo sapiens) (UniProt Q05397); assay: small-molecule microarray binders of FAK, primary screen, biochemical, 635/667 nm fluorescence, BSA, DTT (AID 1130); conditions: PTK2 binding, 635 nm fluorescence, higher = more signal;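 also: composite of spot emission at 667 nm and signal to noise over triplicate slides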
Focal adhesion kinase 1 (Homo sapiens), sequence (Q05397 whole entry, looked up): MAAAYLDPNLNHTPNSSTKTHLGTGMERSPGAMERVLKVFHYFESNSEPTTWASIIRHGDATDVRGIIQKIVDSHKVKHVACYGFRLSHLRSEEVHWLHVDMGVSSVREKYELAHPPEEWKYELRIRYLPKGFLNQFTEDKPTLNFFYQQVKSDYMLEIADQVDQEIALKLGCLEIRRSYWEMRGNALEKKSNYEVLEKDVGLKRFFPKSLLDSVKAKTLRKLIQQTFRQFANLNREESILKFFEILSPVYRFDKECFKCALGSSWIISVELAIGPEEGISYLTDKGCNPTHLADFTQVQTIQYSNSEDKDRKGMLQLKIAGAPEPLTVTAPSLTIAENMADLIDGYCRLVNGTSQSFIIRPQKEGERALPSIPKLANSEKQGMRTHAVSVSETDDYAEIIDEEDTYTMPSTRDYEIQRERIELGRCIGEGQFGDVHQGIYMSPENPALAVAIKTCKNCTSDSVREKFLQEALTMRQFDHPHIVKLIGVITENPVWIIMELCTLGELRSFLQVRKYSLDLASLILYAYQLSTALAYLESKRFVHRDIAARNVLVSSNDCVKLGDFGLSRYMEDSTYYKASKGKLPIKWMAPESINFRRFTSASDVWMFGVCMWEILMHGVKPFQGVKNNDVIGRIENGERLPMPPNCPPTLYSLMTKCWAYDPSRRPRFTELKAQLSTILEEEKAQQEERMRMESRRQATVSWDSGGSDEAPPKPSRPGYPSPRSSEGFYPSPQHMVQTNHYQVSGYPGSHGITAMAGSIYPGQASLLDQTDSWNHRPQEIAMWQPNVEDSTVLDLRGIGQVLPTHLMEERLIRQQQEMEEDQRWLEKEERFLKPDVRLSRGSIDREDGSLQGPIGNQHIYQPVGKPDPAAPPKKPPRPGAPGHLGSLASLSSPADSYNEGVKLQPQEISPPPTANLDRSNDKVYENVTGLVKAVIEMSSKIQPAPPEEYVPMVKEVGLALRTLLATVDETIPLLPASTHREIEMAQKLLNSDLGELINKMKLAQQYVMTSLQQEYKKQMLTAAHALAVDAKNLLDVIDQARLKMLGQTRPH

[4] = tested on: Fibrinogen (Alexa647-labelled); assay: fibrinogen binders on compound microarrays, profiling panel, artefact control for SMM control-protein annotation, biochemical, small-molecule microarray, 635/667 nm fluorescence (AID 1131); conditions: fibrinogen-A647 binding fluorescence, higher = more signal;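 also: z-score merges 667 nm fluorescence with per-spot signal-to-noise over triplicate slides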
[5] = molecular target: Follistatin (Homo sapiens) (UniProt P19883); assay: follistatin binders on small-molecule microarrays, primary screen, biochemical, small-molecule microarray, 635/667 nm fluorescence (AID 1132); conditions: FST binding, 635 nm fluorescence, higher = more signal
Follistatin (Homo sapiens), sequence (P19883 whole entry, looked up): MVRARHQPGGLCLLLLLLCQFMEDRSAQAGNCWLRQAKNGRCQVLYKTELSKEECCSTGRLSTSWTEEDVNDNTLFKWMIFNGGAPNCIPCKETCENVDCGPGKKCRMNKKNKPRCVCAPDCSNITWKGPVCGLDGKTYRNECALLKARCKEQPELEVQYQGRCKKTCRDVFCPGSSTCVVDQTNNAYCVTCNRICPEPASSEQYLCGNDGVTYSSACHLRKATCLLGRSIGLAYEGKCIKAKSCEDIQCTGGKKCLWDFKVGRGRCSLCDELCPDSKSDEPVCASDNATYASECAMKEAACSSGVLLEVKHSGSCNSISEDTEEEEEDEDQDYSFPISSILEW

[6] = molecular target: Fibroblast growth factor 2 (Homo sapiens) (UniProt P09038); assay: FGF2 binders on small-molecule microarrays, primary screen, biochemical, small-molecule microarray, 635/667 nm fluorescence (AID 1133); conditions: small-molecule microarray binding, FGF2, fluorescence 635/667; higher = more signal
Fibroblast growth factor 2 (Homo sapiens), sequence (P09038 whole entry, looked up): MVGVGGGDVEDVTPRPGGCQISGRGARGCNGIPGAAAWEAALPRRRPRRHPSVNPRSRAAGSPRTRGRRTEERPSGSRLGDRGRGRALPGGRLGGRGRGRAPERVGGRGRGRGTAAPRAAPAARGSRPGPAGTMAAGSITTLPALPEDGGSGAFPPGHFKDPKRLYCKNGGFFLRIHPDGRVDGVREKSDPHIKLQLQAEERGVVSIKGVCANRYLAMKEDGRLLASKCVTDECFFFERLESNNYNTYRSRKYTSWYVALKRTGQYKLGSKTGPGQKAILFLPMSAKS

[7] = mitochondrial membrane potential change in A549 cells, profiling panel, cell-based, JC-1 fluorescence, basal, 24 h, 100 nL (AID 1138); conditions: higher = more signal;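 also: A549 lung adenocarcinoma cells under basal conditions with no added stimulus; test concentration not given here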
Lefty1 = Lefty1 binders on small-molecule microarrays, primary screen, biochemical, small-molecule microarray, 635/667 nm fluorescence (AID 1139); conditions: small-molecule microarray binding, fluorescence 635/667; higher = more signal
[8] = tested on: wheat germ agglutinin (Triticum aestivum), Alexa647-labelled; assay: wheat germ agglutinin binders on compound microarrays, profiling panel, artefact control for SMM control-protein annotation, biochemical, small-molecule microarray, 635/667 nm fluorescence (AID 1140); conditions: WGA-A647 binding, 635 nm fluorescence, higher = more signal;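 also: score merges 667 nm feature emission with signal to noise over triplicate slides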
[9] = molecular target: Luciferin 4-monooxygenase (Photinus pyralis) (UniProt P08659); assay: firefly luciferase enzyme inhibitors, primary screen, biochemical, luminescence, purified enzyme, 2006 set (AID 1141); conditions: SteadyGlo luminescence, 30 min, higher = more signal, called active from +8 up or from −8 down;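 also: cell-free assay with purified firefly luciferase at 100 ng per well in PBS; test concentration not given here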
Luciferin 4-monooxygenase (Photinus pyralis), sequence (P08659 whole entry, looked up): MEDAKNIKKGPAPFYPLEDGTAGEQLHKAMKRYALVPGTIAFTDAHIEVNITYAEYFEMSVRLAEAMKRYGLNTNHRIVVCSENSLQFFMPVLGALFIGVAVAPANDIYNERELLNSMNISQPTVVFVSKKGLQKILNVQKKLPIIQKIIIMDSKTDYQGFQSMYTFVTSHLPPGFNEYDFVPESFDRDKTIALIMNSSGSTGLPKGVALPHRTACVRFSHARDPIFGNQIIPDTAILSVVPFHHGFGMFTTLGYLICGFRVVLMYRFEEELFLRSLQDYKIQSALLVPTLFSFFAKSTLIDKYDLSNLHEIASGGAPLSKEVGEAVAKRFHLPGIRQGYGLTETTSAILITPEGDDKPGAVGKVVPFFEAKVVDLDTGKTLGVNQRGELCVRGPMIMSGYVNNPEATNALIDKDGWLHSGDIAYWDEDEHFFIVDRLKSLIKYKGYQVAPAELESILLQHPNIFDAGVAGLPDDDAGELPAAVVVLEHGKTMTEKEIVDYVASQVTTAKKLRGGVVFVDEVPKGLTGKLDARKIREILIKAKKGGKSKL

Row | Compound | composite z-score [1] | composite z-score [2] | composite z-score [3] | composite z-score [4] | composite z-score [5] | composite z-score [6] | z-score [7] | composite z-score (Lefty1) | composite z-score [8] | z-score [9]
1 | [N-]=[N+]=NCc1ccccc1[C@@H]1OC(c2ccc(OCCCO)cc2)=N[C@]1(Cc1ccccc1N=[N+]=[N-])C(=O)N1CCOCC1 | 2.12 | 1.27 | 0.536 | 0.857 | 1.31 | 1.66 | 1.28 | -0.207 | 1.13 | -1.52 (inactive)
2 | CC[C@@H]1C=C(C(=O)O)[C@H](c2ccco2)N1S(=O)(=O)c1ccc(C)cc1 | 0.2 | -0.522 | 1.32 | -1.13 | 1 | -0.152 | -1.09 | -0.165 | 0.839 | 1.09 (inactive)
3 | C[C@@]1([C@@H](NC(=O)c2ccccc2)c2ccc(-c3ccccc3)cc2)C[C@H]1C1CCCCC1 | -1.28 | -0.202 | 0.327 | -0.695 | -0.548 | -1 | -0.507 | -0.848 | 0.519 | 1.32 (inactive)
4 | CN1C(=O)C2C=CC(C(O)c3cc(C(F)(F)F)cc(C(F)(F)F)c3)N(N3CCCCC3)C2C1=O (stereo not given) | 1.13 | 1.03 | 0.428 | 0.62 | -0.165 | -0.397 | -0.0918 | -0.4 | 0.615 | -1.48 (inactive)
5 | COc1cc(OC)c(C(O)C2C=CC3C(=O)NC(=O)C3N2Nc2ccc(Cl)cc2Cl)cc1Br (stereo not given) | 1.29 | 1.22 | 0.859 | 0.786 | 0.677 | 0.518 | -0.824 | 0.0498 | 1.07 | 0.719 (inactive)
6 | C[C@]1(C(=O)NC2CC2)c2ccccc2C(=O)N(Cc2cc(C(F)(F)F)cc(C(F)(F)F)c2)[C@H]1c1ccc(CO)cc1 | 1.86 | 1.11 | -0.0326 | 0.657 | 1.31 | 0.998 | 1.73 | 0.539 | 0.772 | -1.07 (inactive)
7 | CCOC(=O)C1=CCC(c2ccccc2)N(S(=O)(=O)CC[Si](C)(C)C)C1 (stereo not given) | 0.149 | -0.401 | 0.384 | -0.325 | -0.172 | -0.617 | 3.06 | -0.503 | 0.0225 | 1.2 (inactive)
8 | CC(C)C[C@@H]1NC(=O)[C@H]2C[C@@H](C(=O)NCCCCCCN(C)C)[C@@H](c3ccc(O)cc3)N2C1=O | 2.44 | 0.977 | 0.34 | 0.357 | 1.35 | 1.29 | -0.0361 | 1.19 | 0.115 | -0.263 (inactive)
9 | CCCC=C(CCC)[C@@H](NC(=O)Oc1ccc(F)cc1)c1ccc(C(=O)OC)cc1 | 0.421 | 1.15 | 0.401 | 0.906 | 0.746 | -0.161 | 2.89 | -0.186 | 1.09 | 0.516 (inactive)
10 | CCCCC(O)C1C=CC2C(=O)N(c3ccccc3)C(=O)C2N1Nc1ccccc1F (stereo not given) | 1.35 | 1.11 | 0.527 | 0.924 | 0.347 | -0.563 | 0.354 | -0.0785 | 1.2 | 0.247 (inactive)
11 | COc1cc2c(cc1OC)CN(C(=O)[C@H]1[C@@H]3C(=O)O[C@@H](c4ccccc4)[C@@H](c4ccccc4)N3[C@@H](c3ccc(O)cc3)[C@]13C(=O)Nc1ccc(C#CCNC(N)=O)cc13)CC2 | -0.327 | -0.0403 | 0.0099 | -0.231 | 1.29 | 0.967 | -0.73 | 0.669 | 0.344 | 0.8 (inactive)
12 | O=C1O[C@H](c2ccccc2)[C@H](c2ccccc2)N2[C@H]1[C@@H](C(=O)O)[C@]1(C(=O)Nc3ccc(C#CCCO)cc31)[C@H]2c1ccc(O)cc1 | 0.0887 | 0.0227 | 0.724 | -0.862 | 0.771 | -0.317 | 1.07 | -0.279 | 0.349 | -1.72 (inactive)
13 | COc1cc2c(cc1O)C=[N+](Cc1cccc(OC(F)(F)F)c1)CC2 | -0.131 | -0.566 | 0.185 | -0.636 | 0.318 | -0.0744 | 2 | -0.285 | 1.01 | -0.847 (inactive)
14 | C=CCOC(=O)[C@@H]1[C@H]2C(=O)O[C@H](c3ccccc3)[C@H](c3ccccc3)N2[C@H](c2ccc(OCCOC(=O)[C@@H]3C[C@@H]4C(=O)N[C@@H](Cc5ccccc5)C(=O)N4[C@@H]3c3ccc(O)cc3)cc2)[C@@]12C(=O)Nc1ccc(I)cc12 | 1.11 | 0.947 | 0.375 | 0.799 | 1.41 | 1.61 | -1.53 | 1.41 | 0.844 | 0.304 (inactive)
15 | COc1ccc(C#Cc2ccc3c(c2)[C@]2(C(=O)N3)[C@H](c3ccccc3OCCO)N3[C@H](c4ccccc4)[C@H](c4ccccc4)OC(=O)[C@H]3[C@@H]2C(=O)O)cc1 | 1.61 | 1.22 | 0.191 | 0.951 | 0.694 | 0.314 | -2.59 | 1.15 | 1.28 | -3.9 (inactive)
16 | COC(=O)[C@@]1(Cc2ccc(F)cc2)[C@H]2c3cc(C(=O)N(C)C)n(Cc4ccc(S(C)(=O)=O)cc4)c3C[C@H]2CN1C(=O)c1ccccc1 | 0.904 | 0.941 | 1.16 | 1.01 | 0.158 | 0.0722 | 0.521 | -0.224 | 0.766 | 0.202 (inactive)
17 | O=C1O[C@H](c2ccccc2)[C@H](c2ccccc2)N2[C@H]1[C@@H](C(=O)Nc1nc3ccccc3s1)[C@]1(C(=O)Nc3ccc(C#CC4(O)CCCCCC4)cc31)[C@H]2c1ccc(OCCO)cc1 | 2 | 1.14 | 0.429 | 0.976 | 1.43 | 1.39 | -2.27 | 1.05 | 0.921 | -2.79 (inactive)
18 | NCCCCCNC(=O)[C@@H]1C[C@@H]2C(=O)NCC(=O)N2[C@@H]1c1ccc(O)cc1 | 2.18 | 1.19 | 0.0992 | 0.948 | 1.51 | 1.79 | 1.41 | 1.76 | 0.891 | -1.11 (inactive)
19 | COC(=O)[C@@]1(Cc2ccccc2)[C@H]2c3cc(C(=O)N4CCCC4)n(CC4CC4)c3C[C@H]2CN1C(=O)c1ccccc1 | 1.13 | 1.2 | 0.885 | 0.643 | 0.76 | -0.031 | -0.641 | 0.206 | 0.847 | 1.42 (inactive)
20 | COc1ccc(NN2C(C(O)c3ccc([N+](=O)[O-])cc3)C=CC3C(=O)N(C4CCCCC4)C(=O)C32)cc1 (stereo not given) | 0.525 | 0.918 | 0.201 | 0.93 | 0.737 | -0.532 | 0.732 | 0.0274 | 1.13 | 0.939 (inactive)
21 | COc1ccc([Si](C)(C)[C@H]2[C@H](CCn3cc([C@H](O)c4ccccc4)nn3)O[C@@]3(C(=O)N(Cc4cccc(N5CCOC5=O)c4)c4ccccc43)[C@@H]2C)cc1 | 0.0694 | 0.679 | 0.0871 | 0.401 | 1.28 | 0.669 | 0.711 | 0.892 | 0.22 | 0.387 (inactive)
22 | COCCOC(=O)N1C(=O)[C@@]2(c3cc(C#Cc4ccc(OC)cc4)ccc31)[C@H](C(N)=O)[C@H]1C(=O)O[C@H](c3ccccc3)[C@H](c3ccccc3)N1[C@@H]2c1ccccc1OCCO | 2.24 | 1.21 | 0.861 | 1 | 1.3 | 1.42 | -1.47 | 1.58 | 0.901 | 0.0449 (inactive)
23 | Cc1ccc(S[C@]2(C(=O)NCCN3CCOCC3)CC(=O)N(Cc3ccccc3)[C@@H]2c2ccc(CO)cc2I)cc1 | 1.75 | -0.104 | 0.217 | -1.42 | -0.422 | -1.2 | 0.0777 | -1.08 | -0.592 | 0.4 (inactive)
24 | CN(C)C(=O)[C@]1(Cc2ccccc2CN=[N+]=[N-])N=C(c2ccc(OCCCO)cc2)O[C@@H]1c1ccccc1CN=[N+]=[N-] | 1.17 | 1.25 | 0.44 | 0.969 | 1.28 | 0.355 | 0.0653 | 1.06 | 1.09 | -0.554 (inactive)
25 | COc1ccc(C(O)C2C=CC3C(=O)N(C)C(=O)C3N2N2CCCCC2)c2ccccc12 (stereo not given) | 1.4 | 1.26 | 0.921 | 1 | 0.829 | -0.372 | -0.364 | 0.174 | 1.27 | -0.129 (inactive)
26 | COc1cc2c(cc1OC)CN(C(=O)[C@H]1[C@@H]3C(=O)O[C@@H](c4ccccc4)[C@@H](c4ccccc4)N3[C@@H](c3ccc(O)cc3)[C@]13C(=O)Nc1ccc(C#CC4=CCCCC4)cc13)CC2 | 2.11 | 1.19 | -0.0164 | 0.666 | 1.22 | 0.86 | 0.0961 | 1.2 | 1.12 | -1.1 (inactive)
27 | CC(C)(C)OC(=O)CC[C@@]1(C(=O)NCC(O)CO)N=C(c2ccc(OCCCO)cc2)O[C@@H]1c1ccccc1N=[N+]=[N-] (stereo not given in full) | 2.37 | 0.818 | 0.94 | 0.985 | 1.43 | 0.692 | 1.18 | -0.0052 | 0.96 | -10.6 (active)
28 | C=CCNC(=O)[C@@H]1[C@H]2C(=O)O[C@H](c3ccccc3)[C@H](c3ccccc3)N2[C@H](c2ccc(OCCO)cc2)[C@@]12C(=O)Nc1ccc(C#Cc3ccc(OC)cc3)cc12 | 0.785 | 1.18 | 0.452 | 0.798 | 1.42 | 0.989 | -1.87 | 1.57 | 1.17 | -0.398 (inactive)
